Bioassay records from PubChem.
KDM5B inh: Primary screen for KDM5B Histone Demethylases FDH-coupled qHTS | Lysine-specific demethylase 5B (Homo sapiens), Q9UGL1 | KDM5B demethylase, FDH-coupled NADH fluorescence (FDH is formaldehyde dehydrogenase) | Potency, µM (series often up to 57.7 µM), most hits filed as inhibitors | 220,000 tested, 2.6% active; active = well fitted inhibition curve with a large enough effect; note: nearly all actives have a fitted effect of over 70% in size
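KDM5BΔAP (200 nM final) in 50 mM HEPES pH 7.5, 0.01% Tween-20 was preincubated 10 min at RT with compound over a concentration range. Substrate mix (H3K4me3 12.5 µM, α-KG 25 µM, Fe²⁺, ascorbate, NAD⁺, FDH) was added, and NADH fluorescence change over 30 min gave dose-response curves.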
Large screens that a line does not name were inactive. This is one part of a sample in which hits are shown more often than they occur.

Cc1cc(C)nc(SCc2nc3ccc(Cl)cn3c2Br)n1	none
Cn1cccc1C(=O)N1CCc2nc3cc[nH]n3c(=O)c2C1	KDM5B inh 31.6µM
COc1ccc(CN2C(=O)CO[C@H]3CN(S(=O)(=O)c4ccccc4)C[C@H]32)cc1	none
CCN(CC)[C@H]1[C@@H]2OC[C@@H](O2)[C@@H](NCC2CCCCC2)[C@@H]1O	none
COc1nc2nc(CCc3ccccc3)n(C)c2cc1-c1cccc(NC(C)=O)c1	KDM5B inh 35.5µM
CCOc1ccc(-c2cc3c(=O)n(CCNC(=O)c4cccc5[nH]ccc45)ccn3n2)cc1	KDM5B inh 28.2µM
Cc1c(O)ccc2c(CSc3nnc(N4CCCC4)s3)cc(=O)oc12	none
Cc1occc1-c1nnc(SC(C(=O)N2CCCC2)c2ccccc2)n1-c1ccccc1 (stereo not given)	none
CCOCCCNC(=O)c1c(C)noc1-c1ccc(OC)cc1	none
O=C(Cc1c[nH]c2ncc(-c3ccccc3)cc12)Nc1ccc(C(F)(F)F)cc1	none
O=C(O)C12CC3C4C5CC(C6C5C3C61)C42 (stereo not given)	none
CCC(c1cccs1)N1C(=O)[C@H]2CN(S(=O)(=O)c3cc(C)ccc3C)C[C@H]2C1=O (stereo not given in full)	none
CC(N)c1ccc(C(=O)O)o1 (stereo not given)	none
CN(C)C(=O)c1c[nH]c2cccnc12	KDM5B inh 126µM
Cc1cccc(Nc2nc3ccccc3nc2NS(=O)(=O)c2cccc3nsnc23)c1	none
Cn1cccc1C(=O)N1CCCN(S(=O)(=O)c2ccccc2)CCC(=O)NCC1	none
NC(=O)c1cccc2[nH]c([C@H]3CCN(Cc4cccc(Cl)c4)C3)nc12	KDM5B inh 35.5µM
COc1ccccc1CN1CCC(Cc2ccccc2)CC1	none
O=C1NCc2ccccc2CC12CCN(Cc1ccccc1Br)C2 (stereo not given)	none
O=C(COC(=O)c1ccc2ccccc2n1)Nc1ccc2ccccc2c1	none
C=CCNC(=O)c1ccccc1NC(=O)c1cnccn1	none
O=C(CC1CCN(S(=O)(=O)c2ccc(F)cc2)C1)NCc1ccccc1 (stereo not given)	none
O=C(NCCCCc1ccccc1)c1ccc(C(=O)NCCCCc2ccccc2)cc1	none
CCC(=O)N1Cc2ccccc2CC2(CCCCN2C)C1 (stereo not given)	none
Cc1nc2ccccc2n1CCC(=O)N1CC[C@H](CO)[C@@H](O)C1	none
CNC(=O)c1cccc(-c2cnc3[nH]cc(CC(=O)NCC(C)C)c3c2)c1	none
COc1ccc(-c2[nH]nc3c2C(c2ccc(N(C)C)cc2)C2=C(CC(C)(C)CC2=O)N3)cc1 (stereo not given)	none
O=C(c1ccc(Cn2cc(Cl)cn2)cc1)N1CCN(Cc2cccc(C(F)(F)F)c2)CC1	none
CC(Cc1cccnc1)Nc1cc(-c2ccccc2F)nc2ccnn12 (stereo not given)	KDM5B inh 28.2µM
CC(O)c1cc2n(n1)CCCN(C(=O)CCc1cn3ccccc3n1)C2 (stereo not given)	KDM5B inh 25.1µM
Cc1cc(N2CCN(S(=O)(=O)c3ccc(C(F)(F)F)cc3)CC2)nc(C(C)C)n1	none
COc1ccc(Cl)cc1NC(=O)Cn1cccc1-c1nc(-c2ccccc2)no1	none
COc1ccc(C(=O)N[C@H]2CO[C@H]3[C@@H]2OC[C@@H]3Nc2nccc(C(C)(C)C)n2)cc1	none
COc1ccc(-c2nc(-c3ccccc3)nc3c2CN(C(=O)c2ccccc2C)CC3)cc1	none
O=C(COC(=O)c1ccccc1C(=O)c1ccc(Cl)c([N+](=O)[O-])c1)NC12CC3CC(CC(C3)C1)C2	none
CC1(C)CC(=O)c2cc(C#N)c(SCC(N)=O)nc2C1	none
COc1ccccc1-c1ccnc(N[C@H]2CO[C@H]3[C@@H]2OC[C@@H]3NC(=O)COc2ccccc2)n1	KDM5B inh 22µM
Cc1ccc(-c2ccc3nnc(CNC(=O)COc4cccc(C)c4)n3n2)cc1	KDM5B inh 10µM
CN(C)c1nc2c(c(N3C[C@@H](CN4CCCC4)[C@@H](CO)C3)n1)CCCC2	none
Cc1ccc(C(=O)OCCOc2ccccc2Cl)cc1O	none
O=C(Cc1ccccc1)NCCc1csc2nc(-c3ccc(Cl)cc3)nn12	none
Cc1nc(NC(=O)C2CCN(c3ccc(C#N)cn3)CC2)sc1C	none
CCCCc1ccc(NC(=O)C2CC3CCC2C3)cc1 (stereo not given)	none
O=C1CO[C@H]2CN(c3nccc(C(F)(F)F)n3)C[C@H]2N1Cc1ccc(F)cc1	none
Cc1ccc(CNC(=O)Cc2c(C)c3c(O)cc(C)cc3oc2=O)cc1	none
CCOc1ccc(-c2ccnc(N3CCNC(C)C3)n2)cc1C(=O)O (stereo not given)	KDM5B inh 28µM
C[C@@]1(O)CCN(C(=O)c2ccc(C(=O)N3CCOCC3)cc2)C[C@@H]1O	none
O=C1NCC2(CCCN(C(=O)CCc3nc4ccccc4[nH]c3=O)C2)O1 (stereo not given)	KDM5B inh 22µM
COc1ccccc1CCN1Cc2cc(NC(=O)Cc3cccs3)ccc2OC(C)C1=O (stereo not given)	none
COc1cc(NC(=O)c2nc3ccccc3nc2N2CCCCC2)cc(OC)c1OC	none
C=CCNC(=O)c1ccccc1N	none
CC(C)N(C)C(=O)c1cc(-c2cnc(C(C)(C)C)nc2)nc2cc(F)ccc12	none
CN1Cc2c(cc(N3CCOCC3)nc2-c2cnn(C)c2)C1=O	KDM5B inh 40µM
Cc1ccc(-c2cc(=O)c3cc(NC(=O)c4ccco4)ccc3o2)cc1	none
O=C(Nc1ccc(F)c(F)c1)N1CCc2c(c3ccccc3n2CC2CC2)C1	KDM5B inh 22µM
CCN(CC)C(=O)N1CCCN(S(=O)(=O)c2ccccc2)CCC(=O)NCC1	none
COc1ccc(C(=O)N[C@@H]2CN(c3ccncn3)C[C@H]2CN(C)C)cc1F	none
CCc1nc2nccc(-c3ccsc3)n2n1	KDM5B inh 25.1µM
CN(CCc1ccccc1)CCN1CC2(CCN(c3ncccc3C#N)CC2)OC1=O	KDM5B inh 31.6µM
O=C(O)c1ccc(CN2CCC[C@H]2c2nc(-c3ccc(OC4CCCCC4)nc3)no2)cc1	none
O=C(Cc1ccc2c(c1)OCO2)N1CCc2onc(-c3cccc(F)c3)c2C1	none
O=C(Cc1cn2ccsc2n1)N1CCCn2nc(C(O)C3CC3)cc2C1 (stereo not given)	none
O=c1cc(-c2cccnc2)oc2c(NCc3ccc(F)cc3)nccc12	none
CN(C)[S+](=O)([O-])c1ccc2c(c1)OCCN(Cc1cccc(Cl)c1)C2	none
COc1ccc(-c2c(C(F)(F)F)oc3cc(OCC#N)ccc3c2=O)cc1	none
NCCC(=O)N1Cc2ccccc2CC2(CCCCN2CC2CCNCC2)C1 (stereo not given)	none
O=c1c2nc(-c3ccsc3)ccc2ncn1-c1ccc(F)cc1F	KDM5B inh 35.5µM
CCN(C(=O)Cc1noc2ccccc12)c1cc(Cl)ccc1OC	none
CCONC(=O)CCC1Cc2ccccc2NC1=O (stereo not given)	none
COc1ccc(CNC(=O)CSc2nc3ccc(NC(=O)c4ccccc4F)cc3s2)cc1	none
O=C(O)c1ccc(CN2CCC[C@H]2c2nc(-c3ccc(-c4cncnc4)nc3)no2)cc1	none
CCC(=O)Nc1sc2c(c1C#N)CC(C)CC2 (stereo not given)	none
CCc1ccc2c(CN3CCNC(=O)C3)cc(=O)oc2c1	none
CCN(CC)C(CNC(=O)c1nn(-c2ccccc2)c(=O)c2ccccc12)c1ccccc1 (stereo not given)	none
Cc1cc(=O)n2[nH]c(CN(C(=O)c3ccc(F)cc3)c3ccc(Cl)cc3)nc2n1	none
Cc1nn(CC(=O)NCc2ccco2)c(=O)c2nn(-c3ccccc3)c(C)c12	none
C#CCOc1ccc2ccccc2c1/C=C(\C#N)c1ccc(Cl)cc1	none
CCOc1cc(C(c2c(C)[nH]c3ccccc23)c2c(C)[nH]c3ccccc23)ccc1O	none
C=CCNC(=O)N[C@H]1CO[C@H]2[C@@H]1OC[C@@H]2Nc1nccc(C(C)(C)C)n1	none
O=C(COc1ccc(F)cc1)N1CCCC(c2noc(COc3ccccc3)n2)C1 (stereo not given)	none
c1cc(-c2cn[nH]c2)ccn1	none
Cc1ccc(NC(=O)Cn2ccn3nc4c(c3c2=O)CCCC4)cc1Cl	none
O=C(Nc1ccc(S(=O)(=O)N2CCCC2)cc1)C1CCCN(C(=O)c2ccc(Cl)cc2)C1 (stereo not given)	none
